tim23-1 inh: tim23-1 yeast growth inhibition | S. cerevisiae tim23-1 growth, BacTiter-Glo luminescence, 24 h | inhibition, % at 20 µM | 330,000 tested, 1.3% active | AID 463212;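 active means growth inhibition of the mutant yeast at or above 50%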;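 further: temperature-sensitive mutant grown at 25 °C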
TIM10 inh: growth inhibitors of TIM10 yeast strain; inhibition, % at 10 µM; 330,000 tested, 1.4% active; S. cerevisiae TIM10 strain growth, BacTiter-Glo luminescence, 24 h;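 active means inhibition of 40% or more at the single tested concentration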;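 further: wild-type TIM10 isogenic control strain grown at permissive 25 °C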
CR mimetic SO: caloric restriction mimetics inhibiting age-related superoxide in yeast; 330,000 tested, 0.18% active; S. cerevisiae aged cells, superoxide DHE fluorescence; stronger effect = lower value; superoxide response (% of plate mean), % at 10 µM;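 active means superoxide response under a set limit, about three screen SD below normal, cut at about 65% in these data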;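 further: yeast aged for seven days with compound at 30 °C before DHE staining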
tim10-1 inh: tim10-1 yeast growth inhibition; S. cerevisiae tim10-1 ts strain growth, BacTiter-Glo, 24 h; inhibition, % at 20 µM; 330,000 tested, 2.2% active; AID 463190;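 active means inhibition of at least 40%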;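 further: mutant grown at 25 °C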
NLRP3 yeast inh: inhibitors of NALP3 inflammasome in yeast; Yeast reconstituted NLRP3/ASC/caspase-1, beta-gal luminescence, 24 h; inhibition, % at 10 µM; 330,000 tested, 0.39% active;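 active means inhibition of 50% or more; inactive means inhibition below 50%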
TIM10 conf: TIM10 yeast growth inhibition, confirmed; shares compounds with TIM10 inh; S. cerevisiae tim10 strain growth, BacTiter-Glo luminescence, 24 h; inhibition, % at 10 µM; 4,600 tested, 63% active; AID 463215;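 active means inhibition of yeast growth at or above a set limit in either of two replicates at 10 µM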; further: this counterscreen used the strain with wild-type TIM10
Large screens that a line does not name were inactive (follow-up assays come after a bar, where shown). The list is not random: actives were taken first. Their share in the collection is about 3.8%.

CN1CCN(c2ccc(NC(=O)c3ccc(Br)o3)cc2)CC1	none
Cc1cc(C)nc(N/N=C/c2ccccc2OCc2cccc(Br)c2)n1	TIM10 inh 48.3 | TIM10 conf inactive
CCc1cccc(CC)c1NC(=S)NCc1ccc2c(c1)OCO2	TIM10 inh 41 | TIM10 conf inactive
O=C1/C(=C/c2ccc(O)cc2)CCc2ccc([N+](=O)[O-])cc21	none
O=C(NC1CCCCC1)C(c1ccccc1F)N(C(=O)c1csnn1)C1CCCC1 (stereo unspecified)	none
Cc1cccc(NNC(=S)Nc2c(C)cccc2C)c1	TIM10 inh 45 | TIM10 conf 36
CCCCOC(=O)n1c(=S)oc2cc(Cl)ccc21	TIM10 inh 74 | TIM10 conf inactive
Cc1oc2cc3oc(=O)c(CCC(=O)NCCCN4CCOCC4)c(C)c3cc2c1C	none
Brc1ccc2[nH]c3c(N4CCc5ccccc5C4)ncnc3c2c1	TIM10 inh 43 | TIM10 conf inactive
O=S(=O)(NCc1ccc2c(c1)OCO2)c1ccc2oc3ccccc3c2c1	TIM10 inh 49 | TIM10 conf 35
Cc1cc(C)cc(CC2CC(=O)N(c3ccc(Cl)cn3)C2=O)c1 (stereo unspecified)	TIM10 inh 51 | TIM10 conf inactive
CC(C)=C(NC(=O)c1ccccc1)C(=O)Nc1cccc(C(=O)O)c1	none
COc1ccc(C2C(C#N)=C3NC(=O)c4c(sc5c4CCCCC5)N3C3=C2C(=O)CC(C)(C)C3)cc1 (stereo unspecified)	TIM10 inh 43 | TIM10 conf inactive
O=C(COc1cccc(NC(=O)c2cccc([N+](=O)[O-])c2)c1)c1ccc(Br)cc1	TIM10 inh 42 | TIM10 conf 31
Cc1cc(Cl)ccc1OCC(=O)NNC(=O)c1cccnc1	TIM10 inh 80 | TIM10 conf inactive
CN1CCCc2cc(C=O)ccc21	none
N#CCCN(Cc1cccs1)C(=O)Nc1ccc(F)cc1	none
O=C(CN(C(=O)CNC(=O)c1cccs1)c1ccccc1)NC1CCCCC1	none
CC(C)(C)C1CCC(CN2C(Nc3ccccc3)=NC[C@@H]2Cc2ccccc2)CC1 (stereo partly specified)	TIM10 inh 49 | TIM10 conf 53
Oc1ccc(N=Nc2c(O)ccc3ccccc23)cc1	TIM10 inh 53.9 | TIM10 conf 64.7
CCOC(=O)N1CCN(S(=O)(=O)c2ccc(C(=O)NNc3nc4c(C)cc(C)cc4s3)cc2)CC1	none
COc1ccc(Oc2ccc(/C=C/C(=O)c3ccc(O)cc3)cc2[N+](=O)[O-])cc1	TIM10 inh 44 | TIM10 conf 39
O=C(CNCCc1ccccc1)N1CCc2ccccc2C1	none
S=c1[nH]nc(Cc2ccccc2)n1-c1ccccc1	none
Cc1ccc(S(=O)(=O)N2[C@@H](c3ccc(Br)cc3)C(C(=O)O)=CC[C@H]2c2cccs2)cc1	TIM10 inh 96 | TIM10 conf inactive
O=C(Nc1nc(-c2ccco2)c(-c2ccco2)s1)c1c(F)cccc1Cl	none
C=CCn1c(C(C)NC(=O)COC)nc2ccccc21 (stereo unspecified)	TIM10 inh 97 | TIM10 conf inactive
CC(C)N1CCN(Cc2coc3ccccc3c2=O)CC1CCO (stereo unspecified)	none
O=C(c1ccccc1O)N1N=C(c2ccccc2)CC1(O)C(F)(F)F (stereo unspecified)	TIM10 inh 45.9 | TIM10 conf inactive
COc1ccc(N(C(=O)c2ccco2)S(=O)(=O)c2ccc(F)cc2)cc1	TIM10 inh 42.5 | TIM10 conf inactive
COC(=O)CCN(c1ccccc1)S(=O)(=O)c1cc(-c2cc(C)no2)ccc1C	none
COc1ccccc1N1CCN(C(=O)c2ccc3nc(-c4ccco4)c(-c4ccco4)nc3c2)CC1	TIM10 inh 41 | TIM10 conf inactive
O=C(N/N=C/C=C\c1ccco1)c1ccccn1	TIM10 inh 89.7 | TIM10 conf inactive
Cc1cccc(NNC(N)=S)c1	none
c1ccc(/N=C2\N=C(Nc3ccccn3)c3ccccc32)nc1	TIM10 inh 45.8 | TIM10 conf inactive
Cn1cc(SCC(=O)O)c2ccccc21	none
CC(=O)/C(=N\Nc1ccccc1Cl)Sc1nnc(-c2ccccc2)n1-c1ccccc1	none
Cc1c(Nc2ccc(C=O)cc2)c(=O)n(-c2ccccc2)n1C	none
O=c1c2c(nc3cc(-c4ccc(F)cc4)[nH]n13)CCC2	none
CCOc1cccc(C(=O)Nc2ccc3oc(Cc4ccc(Cl)cc4)nc3c2)c1	none
CCCN(CC(=O)Nc1ccccc1OC)C(=O)CSc1nc(C)cc(C)n1	none
S=C(NCc1ccco1)Nc1ccc(Cl)c(Cl)c1	TIM10 inh 46 | TIM10 conf inactive
COc1ccc(-n2ccnc2SCC(=O)NCc2ccco2)c(OC)c1	none
CCCCc1c(O)c2ccccc2n(CCCC)c1=O	none
O=C(N/N=C/c1ccc([N+](=O)[O-])o1)c1sc2ccccc2c1Cl	TIM10 inh 69 | TIM10 conf 65
O=c1c2c3c(sc2ncn1/N=C/c1ccc([N+](=O)[O-])o1)CCCC3	TIM10 inh 69 | TIM10 conf 96
C=CCn1c(-c2ccc(OC)cc2)csc1=Nc1c(C)n(C)n(-c2ccccc2)c1=O	TIM10 inh 41.7 | TIM10 conf 33.1
Cc1ccc(-c2nc3cc(NS(=O)(=O)c4ccc(C)cc4)ccc3o2)cc1	TIM10 inh 45 | TIM10 conf 37
Cc1ccc(C(=O)Nc2ccc3c(c2)nc2n3CCSC2)cc1	TIM10 inh 63 | TIM10 conf 65
CCN(CC)S(=O)(=O)c1ccc(Cl)c(C(=O)OCC(=O)c2c(N)n(C)c(=O)n(C)c2=O)c1	none
Cc1cc(Nc2ccc(Br)cc2)nc(-c2ccccc2O)n1	TIM10 inh 43.0 | TIM10 conf 49.0
Cn1c(O)c(C2=c3ccccc3=NC2=O)sc1=Nc1ccc(Cl)cc1	TIM10 inh 48.6 | TIM10 conf inactive
COc1cc(/C=C(\C#N)C(=O)N2CCCCC2)ccc1O	none
CCCCN1CC(=O)N2[C@H](c3ccc(Cl)cc3)[C@@H]3C(=O)N(CC)C(=O)[C@@H]3[C@]2(C)C1=O	TIM10 inh 52.6 | TIM10 conf inactive
COc1ccccc1N1CCN(C(=O)c2cc(-c3ccc(C)cc3)on2)CC1	TIM10 inh 40 | TIM10 conf 36
COC(=O)c1ccc(C)c(NC(=O)C(CCSC)NC(=O)c2cc(OC)c(OC)c(OC)c2)c1 (stereo unspecified)	none
C/C(=N\OCC(=O)N/N=C/c1ccc(C)cc1O)c1cccs1	TIM10 inh 53 | TIM10 conf inactive
